In experiment [1] the target is 6-phosphogluconate dehydrogenase, decarboxylating (Homo sapiens) (UniProt P52209). Kind of experiment: inhibition of human phosphogluconate dehydrogenase – biochemical, recombinant enzyme, NADPH absorbance, primary screen (AID 1159550). Conditions: recombinant 6PGD, NADPH absorbance 341 nm; at 10 µM; stronger effect = higher value.
A short description of experiment [2]: EMT-state selective cytotoxicity in co-culture – imaging, PC-3E GFP, TEM4-18 mCherry, primary screen (AID 1345086;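 active = compounds killing one labelled cell type while sparing the other, by normalised counts and ratio limits, not self-fluorescent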;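 as to all read-outs here: cells exposed to compound for 72 h before imaging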;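 as to red/green cell ratio (normalised): normalised mesenchymal count divided by normalised epithelial count so high means epithelial killing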). Conditions: PC-3E GFP / TEM4-18 mCherry co-culture, imaging cell counts, at 1 µM; for red/green cell ratio (normalised): actives lie on both sides.
Experiment [3] deals with Aerobactin synthetase IucA (Klebsiella pneumoniae hvKP1). Briefly: IucA enzyme inhibition, primary screen, biochemical, Spectrum library (AID 1346200; call rule not given here;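 also: 100% = wells without compound and 0% = wells lacking enzyme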). Conditions: malachite green pyrophosphate, A620, at 8 µM, stronger effect = lower value.
The target in experiment [4] is Mitogen-activated protein kinase 7 (Homo sapiens) (UniProt Q13164). Briefly: Gal4-ERK5 driven luciferase induction – cell-based, HTS, primary screen (AID 1508626;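 active = luciferase signal above three times the same-plate solvent-only control wells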;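 also: luciferase driven by Gal4-ERK5 fusion binding five Gal4 sites before minimal TATA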). Conditions: HeLa Gal4-ERK5 transactivation, 18 h, at 5 µM, stronger effect = higher value.
Sequence of Mitogen-activated protein kinase 7 (Homo sapiens) (Q13164 whole entry, looked up, the tested form may be a part): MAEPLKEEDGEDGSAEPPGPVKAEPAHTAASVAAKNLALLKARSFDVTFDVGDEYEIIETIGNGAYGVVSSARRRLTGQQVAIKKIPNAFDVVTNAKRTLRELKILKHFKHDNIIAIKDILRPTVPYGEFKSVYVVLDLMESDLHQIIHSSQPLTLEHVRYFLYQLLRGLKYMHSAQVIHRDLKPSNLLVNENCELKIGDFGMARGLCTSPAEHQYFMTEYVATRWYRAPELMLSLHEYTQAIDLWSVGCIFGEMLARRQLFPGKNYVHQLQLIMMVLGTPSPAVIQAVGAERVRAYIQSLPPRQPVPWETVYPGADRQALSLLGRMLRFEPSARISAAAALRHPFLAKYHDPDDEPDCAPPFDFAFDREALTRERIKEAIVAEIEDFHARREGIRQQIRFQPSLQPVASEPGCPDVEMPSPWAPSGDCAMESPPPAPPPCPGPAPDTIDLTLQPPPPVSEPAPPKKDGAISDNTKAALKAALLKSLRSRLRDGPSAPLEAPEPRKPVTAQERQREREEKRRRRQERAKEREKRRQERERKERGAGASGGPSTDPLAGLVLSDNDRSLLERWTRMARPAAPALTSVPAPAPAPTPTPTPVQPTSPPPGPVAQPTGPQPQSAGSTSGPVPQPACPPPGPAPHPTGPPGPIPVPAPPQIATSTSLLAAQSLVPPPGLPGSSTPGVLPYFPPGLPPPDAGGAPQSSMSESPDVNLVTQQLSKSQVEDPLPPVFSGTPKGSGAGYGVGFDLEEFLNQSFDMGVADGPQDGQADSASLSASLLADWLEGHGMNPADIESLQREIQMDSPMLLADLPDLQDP
The nature of experiment [5]: viability loss with induced miR-34 in A549 – imaging, A549 dox-inducible miR-34, nuclei and caspase counts, primary screen (AID 1347080;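 active = compounds whose cell count with miR-34 switched on is under 0.7 times the count with it off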). The following applies: A549 miR-34 inducible, Hoechst nuclei count, 48 h.
The target of experiment [6] is NAD(+) hydrolase SARM1 (Homo sapiens) (UniProt Q6SZW1). Briefly: blocking NAD cleavage by SARM1 SAM-TIR – cell lysate, NAD-Glo luminescence (AID 1508614;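 active = compound whose remaining NAD level is above about 45 nM, limit read from the data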;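 also: higher remaining NAD means stronger inhibition of SARM1 NADase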). Conditions: SAM-TIR HEK293T lysate NADase, at 1 µM, stronger effect = higher value.
Sequence of NAD(+) hydrolase SARM1 (Homo sapiens) (Q6SZW1 whole entry, looked up): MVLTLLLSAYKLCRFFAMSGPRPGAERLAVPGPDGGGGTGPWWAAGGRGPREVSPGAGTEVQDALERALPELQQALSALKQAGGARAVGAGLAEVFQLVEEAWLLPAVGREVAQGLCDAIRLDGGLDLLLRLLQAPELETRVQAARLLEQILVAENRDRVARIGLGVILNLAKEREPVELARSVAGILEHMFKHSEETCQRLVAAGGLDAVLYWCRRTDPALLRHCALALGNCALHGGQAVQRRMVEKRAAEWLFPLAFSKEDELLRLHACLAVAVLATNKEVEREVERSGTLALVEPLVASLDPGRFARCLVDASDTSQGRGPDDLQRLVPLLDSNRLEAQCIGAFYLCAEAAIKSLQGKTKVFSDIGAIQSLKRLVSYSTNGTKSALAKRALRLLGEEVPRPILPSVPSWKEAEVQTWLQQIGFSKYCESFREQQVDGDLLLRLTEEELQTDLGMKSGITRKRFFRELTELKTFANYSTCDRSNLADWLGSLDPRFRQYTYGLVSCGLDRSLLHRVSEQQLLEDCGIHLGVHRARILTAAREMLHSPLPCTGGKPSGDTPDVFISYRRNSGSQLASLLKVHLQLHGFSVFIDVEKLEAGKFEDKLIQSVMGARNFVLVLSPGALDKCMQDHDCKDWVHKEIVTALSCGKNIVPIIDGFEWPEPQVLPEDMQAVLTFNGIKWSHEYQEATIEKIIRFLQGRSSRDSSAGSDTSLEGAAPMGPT
Setting [7] is: measured here: epithelial PC-3E GFP cell survival.
The mark [8] stands for this setting: measured here: mesenchymal TEM4-18 mCherry cell survival.

SMILES strings stand for the structures. The source made the active and inactive calls.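 The calls were made as follows, unless noted: active = at least 20% inhibition of 6-phosphogluconate dehydrogenase activity; inactive = the rest.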

Sequence of 6-phosphogluconate dehydrogenase, decarboxylating (Homo sapiens) (P52209 whole entry, looked up): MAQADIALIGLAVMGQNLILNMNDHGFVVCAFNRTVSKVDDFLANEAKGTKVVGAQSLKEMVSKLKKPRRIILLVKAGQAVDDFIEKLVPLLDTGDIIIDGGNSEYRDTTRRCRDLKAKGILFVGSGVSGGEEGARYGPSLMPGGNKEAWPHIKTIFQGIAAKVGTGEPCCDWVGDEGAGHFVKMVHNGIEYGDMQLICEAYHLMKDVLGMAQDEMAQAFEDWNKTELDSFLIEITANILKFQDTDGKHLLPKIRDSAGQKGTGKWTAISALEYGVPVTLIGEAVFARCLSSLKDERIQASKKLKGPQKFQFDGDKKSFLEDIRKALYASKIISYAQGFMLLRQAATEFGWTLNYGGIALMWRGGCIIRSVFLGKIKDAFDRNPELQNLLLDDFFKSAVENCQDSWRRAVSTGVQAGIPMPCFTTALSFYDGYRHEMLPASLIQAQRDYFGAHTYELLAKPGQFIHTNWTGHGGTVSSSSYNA

On to `COc1cc2c(cc1O)CCNC2C` (stereo unspecified), for which, in experiment [1], the inhibition is -21.7% (inactive). The red/green cell ratio (normalised) in experiment [2] was 0.92 (inactive). For the same compound, the normalised cell number in experiment [2] (setting [7]) stood at 1; in experiment [2] (setting [8]) it was 0.92. In addition, the activity remaining in experiment [3] is 107% (inactive). Also, in experiment [4], the luciferase signal was 120 AU (inactive).

Regarding `COc1cc2occc2c2oc(=O)ccc12`, the inhibition in experiment [1] was 11.9% (inactive). Besides, the red/green cell ratio (normalised) in experiment [2] was 1.13 (inactive). For the same compound, the normalised cell number came to 1 in experiment [2] (setting [7]) and 1.14 in experiment [2] (setting [8]). In experiment [3], the activity remaining was 121% (inactive). Besides, the luciferase signal in experiment [4] was 84 AU (inactive).

Regarding `COC(=O)[C@]1(C)CC[C@]2(C)CC[C@]3(C)C4=CC=C5C(=CC(=O)C(O)=C5C)[C@]4(C)CC[C@@]3(C)[C@@H]2C1`, in experiment [1], the inhibition was 9.49% (inactive). In addition, the red/green cell ratio (normalised) in experiment [2] is 0.14 (inactive). Besides, the normalised cell number in experiment [2] (setting [7]) was found to be 0.01; in experiment [2] (setting [8]), 0. Further, the activity remaining in experiment [3] is 87.2% (inactive). For the same compound, the luciferase signal in experiment [4] was 152 AU (inactive).

For `CC(C)c1ccc2c(c1O)CC[C@H]1C3=C(CC[C@]21C)C(=O)OC3`, the inhibition in experiment [1] is -50.6% (inactive). The red/green cell ratio (normalised) in experiment [2] was 0.95 (inactive). For the same compound, the figures for the normalised cell number in experiment [2] (setting [7]) and in experiment [2] (setting [8]) were 1.07 and 1.02, respectively. Further, the activity remaining in experiment [3] is 90.4% (inactive). The luciferase signal in experiment [4] was 64 AU (inactive).

Regarding `CC(=O)C1CCC2C3CCC4C[C@H](O)CCC4(C)C3C[C@H](O)C12C` (stereo partly specified), the inhibition in experiment [1] was -3.34% (inactive). Further, the red/green cell ratio (normalised) in experiment [2] was 1.12 (inactive). In addition, the normalised cell number in experiment [2] (setting [7]) worked out at 0.99; in experiment [2] (setting [8]), 1.11. Further, the activity remaining in experiment [3] was 112% (inactive). Besides, in experiment [4], the luciferase signal was 32 AU (inactive).

For the compound `CC(C)=CCCC1(C)C=Cc2c(O)c3c(c(CC=C(C)C)c2O1)OC12C(=CC4CC1C(C)(C)OC2(C/C=C(/C)C(=O)O)C4O)C3=O` (stereo unspecified), the inhibition in experiment [1] was 3.01% (inactive). In addition, the red/green cell ratio (normalised) in experiment [2] was 0.97 (inactive). Besides, the results for the normalised cell number in experiment [2] (setting [7]) and in experiment [2] (setting [8]) were 0.89 and 0.87, respectively. The activity remaining in experiment [3] was 106% (inactive). For the same compound, the luciferase signal in experiment [4] was 88 AU (inactive).

As to `COC1=CC23CCCN2CCc2cc4c(cc2C3C1O)OCO4` (stereo unspecified), the inhibition in experiment [1] is -9.46% (inactive). Moreover, the activity remaining in experiment [3] was 108% (inactive).

Consider `O=C(O)CF`, for which, in experiment [1], the inhibition is 10.5% (inactive). Also, the red/green cell ratio (normalised) in experiment [2] (counts scaled to control wells, 1 = unselective) is 0.92 (inactive). Further, the normalised cell number was 1.09 in experiment [2] (setting [7]) and 1 in experiment [2] (setting [8]). For the same compound, the luciferase signal in experiment [4] is 80 AU (inactive).

As for `CNc1ccccc1C(=O)O`, the inhibition in experiment [1] is 18.3% (inactive). Further, the red/green cell ratio (normalised) in experiment [2] was 0.85 (inactive). The normalised cell number in experiment [2] (setting [7]) is 1.13; in experiment [2] (setting [8]) it was 0.95. Further, the luciferase signal in experiment [4] is 76 AU (inactive).

Regarding `CC(C)N(C(=O)SCC(Cl)=C(Cl)Cl)C(C)C`, the inhibition in experiment [1] was 4.75% (inactive). Moreover, in experiment [3], the activity remaining is 102% (inactive).

Take `CNC(=O)N(C)c1nnc(C(C)(C)C)s1`: the inhibition in experiment [1] was -12.3% (inactive). Moreover, in experiment [3], the activity remaining is 98% (inactive).

Turning to `NCC(N)C(=O)c1ccccc1` (stereo unspecified), the inhibition in experiment [1] was -14.8% (inactive). Also, in experiment [3], the activity remaining was 109% (inactive).

In the case of `CNC(=O)Oc1ccccc1OC(C)C`, the inhibition in experiment [1] is -1.91% (inactive). Further, in experiment [2], the red/green cell ratio (normalised) is 1 (inactive). The normalised cell number in experiment [2] (setting [7]) was determined as 1.06; in experiment [2] (setting [8]) it was 1.05. Besides, the fold change in experiment [5] (stronger effect = lower value) was 0.96 (inactive); in experiment [5] (measured here: relative caspase fold change +Dox/-Dox) it was 0.908. Also, the cell count in experiment [5] (measured here: total cells with miR-34 induction, stronger effect = lower value) was 8560; in experiment [5] (measured here: total cells without miR-34 induction), 8930. For the same compound, the remaining NAD in experiment [6] is 10 nM (inactive). Moreover, the luciferase signal in experiment [4] was 88 AU (inactive).

As to `CNC(=O)CSP(=S)(OC)OC`, in experiment [1], the inhibition is -17.5% (inactive). Also, in experiment [3], the activity remaining was 98.2% (inactive).

The values above are taken from PubChem BioAssay.
